Bioassay records deposited in PubChem by several laboratories.
This is a sample that favours compounds with a hit; in the whole collection about 3.4% have one here.
Gli-Sufu block = Gli-Sufu pathway antagonists, primary screen, luciferase luminescence, Sufu-KO-LIGHT cells, uHTS | 340,000 tested, 0.74% active | AID 588413, 2011 | inhibition, % at 5 µM | Sufu-KO-LIGHT fibroblasts, Gli luciferase reporter luminescence;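 active = inhibition above about 55%, limit read from the data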
NR2F2 inh = NR2F2 transcriptional activity inhibitors, primary screen, cell-based, luciferase reporter, HEK293T, luminescence; COUP transcription factor 2 (Homo sapiens), P24468; HEK293T NGFI-A luciferase reporter; 370,000 tested, 0.7% active; AID 686940, 2013; inhibition, % at 8.6 µM;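 active = inhibition above a per-plate cutoff, mean inhibition of test wells between control levels plus 3 SD, cut at about 38% in these data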;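 also: cells cotransfected with COUP-TFII expression vector driving the NGFI-A reporter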
Target sequence (P24468 whole entry, looked up): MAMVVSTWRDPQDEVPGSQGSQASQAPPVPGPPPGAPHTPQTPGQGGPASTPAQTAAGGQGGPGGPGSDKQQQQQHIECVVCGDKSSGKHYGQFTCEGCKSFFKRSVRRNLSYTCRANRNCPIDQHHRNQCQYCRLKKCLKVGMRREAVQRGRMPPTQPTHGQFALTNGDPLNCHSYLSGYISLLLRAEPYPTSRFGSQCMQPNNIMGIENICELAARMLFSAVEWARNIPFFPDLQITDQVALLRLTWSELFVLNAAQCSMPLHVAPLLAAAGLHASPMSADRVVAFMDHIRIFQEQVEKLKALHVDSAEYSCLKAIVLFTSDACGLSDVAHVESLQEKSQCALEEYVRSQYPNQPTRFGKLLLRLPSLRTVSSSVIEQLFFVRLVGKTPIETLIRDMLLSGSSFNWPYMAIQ
GalR3 antagonist = GalR3 antagonists in HEK293 cells, primary screen, cell-based, fluorescence readout; Galanin receptor type 3 (Homo sapiens), O60755; HEK293 GalR3-CNG cAMP membrane potential fluorescence; galR3 body fused to GalR1 C-terminus; inhibition, % at 3 µM; 360,000 tested, 0.44% active;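 active = inhibition above the screen-wide average plus 3 SD, cut at about 13% in these data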;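 also: forskolin and galanin both at EC90 stimulate the cells; cAMP rise reported by CNG channel membrane potential dye signal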
H9c2 protect = cardioprotection against H2O2-induced cell death, primary screen, uHTS, H9c2 cells, ATPLite luminescence | H9c2 cardiomyocytes, H2O2 injury protection, 2 h | protection from H2O2 cell death, % at 20 µM | 360,000 tested, 0.63% active;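 active = compounds giving at least 50% protection of heart cells from peroxide-induced death in the single-dose screen, raw or plate-pattern-corrected value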
SMARCA2 activ = SMARCA2 (BRM) function activators, primary screen, cell-based, luminescence, high throughput; 370,000 tested, 1% active; activation, % at 9.1 µM; MG213 cells, MMTV-luciferase reporter, dexamethasone, overnight; in the data active = activation above about 7.8%
GAA850 FXN act = FXN promoter activators, primary screen, cell-based, luciferase luminescence, HEK293 lucGAA850; HEK293 lucGAA850 FXN promoter luciferase reporter, 24 h; percent of 10 µM SAHA response; activation, % at 6 µM; 360,000 tested, 0.56% active; AID 540364, 2011;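 active = activation above the average of all compounds screened plus 3 SD, cutoff fixed separately per campaign, cut at about 7.5% in these data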
SMARCA2 conf = SMARCA2 (BRM) function activators, confirmation, cell-based, luminescence, triplicate | shares compounds with SMARCA2 activ | 3,500 tested, 30% active | activation, % at 9.1 µM | MG213 cells, MMTV-luciferase with dexamethasone, overnight; MG213 cells expressing E1A, Rb sequestered; DMSO wells 0%, reference activator 100%;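 active = activation above its plate's cutoff, the mean activation of tested wells plus 3 SD, cut at about 7.9% in these data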
VP16 Luc act = GAL4-VP16 luciferase reporter activation, counter-screen for SMARCA2 (BRM) activator project, cell-based, pG5luc, luminescence, high throughput; shares compounds with SMARCA2 activ; HEK293 GAL4-VP16 pG5luc reporter; scaled: DMSO wells 0%, SAHA wells 100%; activation, % at 9.1 µM; 3,500 tested, 41% active; AID 686939, 2013;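 active = activation above the solvent-only control well mean plus 3 SD, averaged across control plates, cut at about 5.2% in these data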
Gal4-VP16 ctr = Gal4-VP16 luciferase reporter inhibitors, counter-screen for COUP-TFII antagonist project, cell-based, luminescence, HEK293; shares compounds with NR2F2 inh; inhibition, % at 8.5 µM; 2,500 tested, 25% active; AID 687007, 2013; in the data active = inhibition above about 13%
NR2F2 inh conf = NR2F2 transcriptional activity inhibitors, confirmation, cell-based, luciferase reporter, HEK293, triplicate; 2,500 tested, 45% active; shares compounds with NR2F2 inh; HEK293 NGFI-A luciferase reporter, luminescence; inhibition, % at 8.5 µM;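 active = mean inhibition over three repeats above a set limit taken from the earlier primary screen, cut at about 38% in these data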
Numbers stand for hits; – = inactive; · = no result shown.

SMILES | Gli-Sufu block | NR2F2 inh | GalR3 antagonist | H9c2 protect | SMARCA2 activ | GAA850 FXN act | SMARCA2 conf | VP16 Luc act | others
Cc1ccccc1C(=O)NNC(=O)c1ccc(Br)cc1 | – | – | – | – | 9.0 | – | – | 5.5
COCCNc1nc2cc(-c3ccc(C)cc3)sc2c(=O)n1C | · | – | – | – | 9.0 | – | 8.8 | 14
O=C(NCCCc1ccccc1)Nc1ccccc1 | – | – | – | – | 13 | – | – | –
CCN(CC)CC(O)CN1c2ccccc2Sc2ccccc21 (centres undefined) | – | – | – | – | – | – | · | ·
Cc1ccc(NS(=O)(=O)c2ccc(-c3ccc(=O)[nH]n3)o2)cc1N(C)C | – | – | – | – | – | – | · | ·
CCCCCCCn1c(=O)c(C(=O)OC)c(N)c2ccccc21 | – | – | – | – | – | – | · | ·
CCCCCCCCCCOC(=O)Cn1c(COc2cccc(C)c2)[n+](C)c2ccccc21 | · | – | – | – | – | – | · | ·
COC(=O)CCCC(=O)NC(C)c1cnn(-c2ccccc2C)c1C (centres undefined) | – | – | – | – | – | – | · | ·
Nc1ncnc2c1ncn2C1OC(CO)C(O)C1O (centres undefined) | – | – | – | – | 8.6 | – | – | –
O=C(O)CCCNS(=O)(=O)c1ccc(F)cc1 | – | – | – | – | 8.8 | – | – | –
Cc1nn(C)c(C)c1NC(=O)COc1ccc(Cl)cc1Br | – | 51 | 53 | – | – | – | · | · | Gal4-VP16 ctr=–;NR2F2 inh conf=50
CCCc1nc(SCC(=O)c2ccc(F)cc2)c2ccccc2n1 | – | – | – | – | 8.3 | – | – | –
N#Cc1ccc(OCC(=O)NCC2(N3CCCCC3)CCCCC2)cc1 | – | – | – | – | – | – | · | ·
Cc1ccc(/C=C2/CNC/C(=C/c3ccc(C)cc3)C2=O)cc1 | – | 47.0 | – | – | 14.9 | – | – | – | Gal4-VP16 ctr=54.2;NR2F2 inh conf=49.7
CCOC(=O)c1sc(-c2ccc(F)cc2)cc1N | – | – | – | – | – | – | · | ·
CCOC(=O)[C@@]12CCCC3=C1N(CCC3)C(=O)[C@H]2CC(=O)NCC1CCCCC1 | · | – | · | · | – | · | · | ·
CCOc1ccc(C(C)=O)cc1CSC(=N)N | – | – | – | – | – | – | · | ·
O=C(C=Cc1cccc(Cl)c1)c1ccccc1 | – | – | – | – | 10 | – | – | –
COc1cc(/C=C(\C#N)C(=O)Nc2ccccc2)ccc1OCCN1CCOCC1 | – | – | – | 53.5 | 8.5 | – | – | 6.0
CCOC(=O)C[n+]1c(C)csc1C | – | – | – | – | 8.6 | – | – | –
CCN(CC)CCNC(=O)Cc1c(C(=O)O)n(C)c2ccccc12 | – | – | – | – | 9.5 | – | – | –
COc1ccc(NC(=O)c2cnc3sccn3c2=O)cc1 | – | – | – | – | 8.3 | – | – | 5.2
C[C@H]1COc2cccc(N3CCCC3)c2S(=O)(=O)N1C | · | – | · | · | – | · | · | ·
CCOc1ccc(OCc2cccc(C(=O)N/N=C/c3cccnc3)c2)cc1 | – | – | – | – | 8.5 | – | 13 | 21
CCOC(=O)C(Nc1ccc2ccccc2c1)C(=O)OCC | – | – | – | – | 8.3 | – | 7.9 | –
SMILES | Gli-Sufu block | NR2F2 inh | GalR3 antagonist | H9c2 protect | SMARCA2 activ | GAA850 FXN act | SMARCA2 conf | VP16 Luc act | others
CCCCCCCCN1C(=O)[C@@H](CC(=O)NCc2cccs2)C[C@@]2(C(=O)OC)C1=C[C@H](C(C)C)O[C@@H]2C1CC1 | · | – | · | · | – | · | · | ·
COc1ccccc1CNC(=O)N1CCN(Cc2nc3ccccc3c(=O)[nH]2)CC1 | · | – | · | · | – | · | · | ·
Cc1nn(-c2ccccc2)c(C)c1C=NNC(=O)CSc1nc2ccccc2n1C | · | – | · | · | – | · | · | ·
O=C(CC1CCCC1)Nc1ccc2c(c1)CCC2 | – | – | – | – | 9.0 | – | 12.9 | –
O=C1NCCCC1C(=O)N/N=C/c1ccccc1 (centres undefined) | – | – | – | – | 8.8 | – | – | –
Cc1ccc(NC(=O)c2ncc(Cl)c(Cl)c2Cl)cc1C | – | – | – | – | 8.2 | – | – | 9.5
O=C(COC(=O)c1ccc(S(=O)(=O)N2CCCC2)cc1)Nc1cccc(F)c1 | – | – | – | – | 10 | – | – | –
COCc1cc(=O)n2[nH]c(-c3ccc(C)cc3)cc2n1 | – | – | – | – | 10 | – | 8.9 | –
COc1cc(NC(=O)Nc2ccc(Cl)c(Cl)c2)c(C(=O)O)cc1OC | – | – | – | – | – | – | · | ·
COc1ccc(C(C)=O)cc1CS(=O)(=O)CC(=O)NCCc1c[nH]c2ccccc12 | · | – | – | – | 9.0 | – | – | –
Cc1cc(C(=O)Nc2ccccc2)oc1C | – | – | – | – | 9.0 | – | – | 11
CCCN1C(=O)/C(=C/c2cc(C)n(C)c2C)SC1=Nc1ccc(OCC)cc1 | – | – | – | – | – | – | · | ·
Cc1ccc2nc(SCn3nnc4ccccc4c3=O)[nH]c2c1 | – | – | – | – | 8.4 | – | 8.1 | 13.1
Cc1c(Br)c([N+](=O)[O-])nn1C(C)C(=O)Nc1ccc2c(c1)OCO2 (centres undefined) | – | – | – | – | – | – | · | ·
O=C(c1ccncc1F)N1CCC(n2nnc3ncccc32)CC1 | · | – | · | · | 8.1 | · | – | –
